Screening results deposited in PubChem by several laboratories.
NALP3 yeast inh: blocks the NALP3 inflammasome reconstituted in yeast; Yeast reconstituted NLRP3/ASC/caspase-1, beta-gal luminescence, 24 h; inhibition, % at 10 µM; 330,000 tested, 0.39% active;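 active = inhibition of 50% or more; inactive = inhibition below 50%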;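 note: plate controls were induced DMSO wells for no effect and uninduced yeast grown without galactose for full effect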
SKKanGAS inh: blocks kanamycin growth of S. pyogenes SKKanGAS strain; inhibition, % at 7.5 µM; BacTiter-Glo, 6 h; 300,000 tested, 1.3% active;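 active = mean replicate score, as percent of positive control median, at least 50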;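 note: strain carries kanamycin resistance gene driven by streptokinase promoter and grows in 40 µg/ml kanamycin; loss of luminescence reflects streptokinase promoter inhibition or plain growth inhibition; 0% = median of DMSO wells and 100% = positive control at its reference dose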
tim23-1 inh: growth inhibitors of tim23-1 mutant yeast; S. cerevisiae tim23-1 growth, BacTiter-Glo luminescence, 24 h; inhibition, % at 20 µM; 330,000 tested, 1.3% active; AID 463212;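 active = growth inhibition of the mutant yeast at or above 50%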;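 note: temperature-sensitive mutant grown at 25 °C; plate controls were DMSO-treated mutant yeast for no effect and medium wells lacking yeast for full effect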
TIM10 inh: inhibits growth of TIM10 yeast strain; inhibition, % at 10 µM; 330,000 tested, 1.4% active; S. cerevisiae TIM10 strain growth, BacTiter-Glo luminescence, 24 h; AID 463195;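 active = inhibition of 40% or more at the single tested concentration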;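 note: wild-type TIM10 isogenic control strain grown at permissive 25 °C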
tim10-1 inh: growth inhibitors of tim10-1 mutant yeast. S. cerevisiae tim10-1 ts strain growth, BacTiter-Glo, 24 h. inhibition, % at 20 µM. 330,000 tested, 2.2% active;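 active = inhibition of at least 40%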;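 note: mutant grown at 25 °C; 0% = DMSO wells with yeast and 100% = wells holding no yeast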
TIM10 conf: confirmation of TIM10 yeast growth inhibitors; shares compounds with TIM10 inh; S. cerevisiae tim10 strain growth, BacTiter-Glo luminescence, 24 h; inhibition, % at 10 µM; 4,600 tested, 63% active;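 active = inhibition of yeast growth at or above a set limit in either of two replicates at 10 µM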;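 note: this counterscreen used the strain with wild-type TIM10; 0% = yeast with DMSO and 100% = medium wells lacking yeast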
Starred values were filed as active, the others as inactive; · = no result given. A selection: hits, their analogues and other compounds. The true share with any hit is near 4.6%.

SMILES | NALP3 yeast inh | SKKanGAS inh | tim23-1 inh | TIM10 inh | tim10-1 inh | TIM10 conf
c1ccc(OCCN2CCN(C(c3ccccc3)c3ccccc3)CC2)cc1 | -2.8 | -0.9 | 41.0 | 41.9* | 25.4 | 46.9*
O=C(COC(=O)c1ccc([N+](=O)[O-])s1)Nc1ncc(C(F)(F)F)cc1Cl | -11.0 | 9.6 | -11.7 | 64.7* | 9.0 | 72.2*
Cc1c(C(=O)N2CCN(S(=O)(=O)c3ccccc3)CC2)oc2ccccc12 | -16.0 | · | 46.0 | 46.9* | 37.8 | 32.3*
O=C(CN1C(=O)NC2(CCCC2)C1=O)OCCOc1ccc(Cl)cc1 | 14.7 | 21.8 | 9.8 | -5.1 | 5.2 | ·
CC(=O)Nc1ccc(NC(=O)CS(=O)(=O)c2cn(CC(=O)N3CCCC3)c3ccccc23)cc1 | 9.1 | 0.4 | -7.6 | 5.3 | -4.8 | ·
CC(C)N(CCCNC(=O)Cn1c(=O)c2cccn2c2ccc(F)cc21)Cc1ccccc1 | 24.7 | -1.5 | -24.4 | 8.2 | 6.8 | ·
O=C(COc1ccc(Cl)cc1)Nc1ccc2c(c1)CCC2 | 47.8 | -5.3 | 37.0 | 40.5* | -7.6 | -20.8
CC(=O)c1ccccc1Oc1nc(CN2CCOCC2)nc2scc(-c3cccs3)c12 | 10.4 | 0.7 | 4.4 | 30.0 | 27.9 | ·
COc1cccc(C(=O)NC2CC(C)(C)NC(C)(C)C2)c1OC | 14.3 | -0.8 | 5.5 | 60.5* | -4.6 | 12.0
Cc1cc(C)cc(C(=O)NC(CC(N)=O)c2ccc(N3CCN(c4ccccc4)CC3)c([N+](=O)[O-])c2)c1 (centres undefined) | 8.0 | 13.5 | 5.7 | 48.6* | -0.8 | -5.4
COc1ccc(NC(=S)NCCSc2ccc(C)cc2)c(OC)c1 | 20.1 | -5.7 | 44.2 | 45.8* | 25.5 | -14.8
O=C(NC1CC(=O)N(c2cccc(F)c2)C1)C(=O)c1c[nH]c2ccccc12 (centres undefined) | -4.5 | -5.7 | -10.7 | 96.5* | -3.6 | -1.9
COCC(=O)Nc1cc(Cl)ccc1C | -3.4 | 8.3 | 0.5 | -0.2 | 6.5 | ·
CC1CCCC(NC(=O)COC(=O)c2ccc([N+](=O)[O-])s2)C1C (centres undefined) | 32.4 | · | -21.0 | 61.6* | -7.2 | 61.1*
COCCC(=O)Nc1ccc2c(c1)CN(C(=O)c1ccc(CSC)o1)CC2 | 15.7 | -6.8 | -1.9 | -7.0 | 7.1 | ·
Cc1csc(Nc2nc(N)c(C(=O)Nc3ccccc3)o2)n1 | 9.2 | -6.4 | 46.7 | 43.3* | -16.6 | 29.5
CCCc1ccc(Oc2cn[nH]c2-c2ccc(O)c(C)c2O)cc1 | 43.4 | 88.5* | -276.8 | 71.4* | -191.1 | 70.8*
Clc1ccc(-c2nnc3sc(-c4ccc(Br)o4)nn23)c(Cl)c1 | 18.9 | -5.2 | -4.9 | 1.4 | -2.9 | ·
O=C(/C=C/c1ccc(Br)cc1)c1ccc(NC2=NCCCS2)cc1 | 21.4 | 10.8 | 37.4 | 51.6* | 34.5 | 29.1
COc1ccc(NC(=O)c2ccc(-c3nn(C)c(=O)c4ccccc34)cc2)cc1C(N)=O | -4.1 | 5.0 | -2.3 | 3.9 | 12.6 | ·
Cc1ccc(/C=N/n2cc(-c3ccccc3)[nH]c2=S)s1 | 40.4 | -13.1 | 27.7 | 41.4* | 23.9 | 42.2*
Cn1c(=O)c2c(n3cnnc13)-c1ccccc1CC21CCCC1 | -17.8 | -13.9 | 29.5 | -37.3 | 20.0 | ·
COC(=O)[C@@H]1CCCN1C(=O)CCc1nnc(CCC2CCCCC2)o1 | 4.8 | 7.0 | 15.8 | 45.4* | 21.7 | -22.1
Cc1nc2ccc(NC(=O)c3ccc([N+](=O)[O-])cc3[N+](=O)[O-])cc2s1 | 4.9 | 4.6 | 39.5 | 42.0* | 38.5 | 28.4
Cc1ccc(N2C(=O)N(CC(=O)N3c4ccccc4CC3C)C(=O)C2C)cc1 (centres undefined) | 21.9 | · | 34.2 | -0.1 | 6.2 | ·
SMILES | NALP3 yeast inh | SKKanGAS inh | tim23-1 inh | TIM10 inh | tim10-1 inh | TIM10 conf
Cc1cccc(C(=O)O/N=C(\c2ccccc2)c2cccnc2)c1 | 25.1 | -4.4 | 9.9 | 16.7 | 37.1 | ·
CC1CCN(C(=O)CN2C(=O)NC3(CCC(C)CC3)C2=O)CC1 (centres undefined) | 21.0 | · | -15.0 | -9.1 | -4.7 | ·
COc1ccc(/C=C/C(=O)NC2CC3CCC2C3)cc1 (centres undefined) | 10.6 | -3.4 | 25.4 | 4.2 | 5.2 | ·
COc1ccc(N2C(=O)CSC2c2ccc3c(c2)OCO3)c(OC)c1 (centres undefined) | -22.2 | -0.5 | 21.5 | 41.0* | 39.8 | 26.8
CCN(CC)c1ccc(N=CN2CCOCC2)cc1 | 21.8 | -3.8 | -14.0 | -0.2 | 4.0 | ·
O=C(O)Cn1ccc2cc(S(=O)(=O)N3CCCCCC3)ccc21 | 13.1 | 1.7 | -6.6 | -4.3 | 1.2 | ·
COc1ccc(NC(NC(=O)c2ccc(OC)cc2)C(Cl)(Cl)Cl)cc1 (centres undefined) | -1.7 | 6.7 | 35.2 | 41.7* | 33.1 | 26.5*
COc1ccc2nc3sc(C(=O)NCCN4CCc5ccccc5C4)cc3cc2c1 | 12.2 | 11.3 | 38.6 | 75.5* | 30.7 | 80.0*
O=C(Cn1cncn1)NCCCc1ccccc1 | 10.1 | -3.4 | 3.6 | -7.7 | 13.1 | ·
C=CCn1c(SCC(=O)c2c(N)n(C)c(=O)n(C)c2=O)nnc1-c1ccoc1C | 7.0 | · | 9.5 | -0.7 | 7.9 | ·
COc1ccc(C(=O)Cn2cc[n+](C)c2)cc1 | 5.4 | 13.0 | -7.5 | -3.4 | -8.6 | ·
CN(C1CCCCC1)S(=O)(=O)c1ccc(NC(=S)NC(=O)c2cccs2)cc1 | 13.7 | 5.1 | 37.9 | 51.3* | 32.5 | 36.2*
COc1cc2c(cc1NC(=O)COC(=O)Cn1cnc3ccccc31)oc1ccccc12 | 40.2 | 15.7 | -8.3 | 40.9* | 25.9 | -10.8
CCOc1ccc(-c2c(C#N)c(N)nc3sc(C(=O)c4ccccc4)c(N)c23)cc1 | 18.2 | 4.4 | -12.2 | -7.3 | -4.4 | ·
COc1ccc(C2CC(c3ccc(Br)cc3)=NN2C(=O)CSC2=NN3CCCC(=O)N=C3S2)cc1 (centres undefined) | 9.6 | -3.6 | 37.3 | 30.5 | 36.2 | ·
Cc1ncc(CO)c(/C=N/NC(=O)c2ccc(Br)cc2)c1O | 10.6 | 3.1 | 2.3 | 11.1 | 20.4 | ·
CC(C)CC(=O)NC(=S)Nc1cccc(NC(=O)c2ccccc2)c1 | -0.4 | -16.0 | 29.8 | 46.7* | 30.3 | 33.3*
O=C(COC(=O)c1ccc([N+](=O)[O-])o1)Nc1ccc(Br)cc1F | 2.3 | · | 18.6 | 47.2* | -32.3 | 49.5*
COc1cc(OC)cc(-c2nc3ccccc3c(=O)n2OC(=O)c2ccccc2C)c1 | 0.8 | 12.4 | 44.4 | 48.3* | 36.0 | 10.7
c1ccc(-n2nnnc2Sc2ncnc3sc4c(c23)CCCC4)cc1 | 3.6 | 6.2 | 22.0 | 43.9* | 34.0 | 22.6
Cc1[nH]nc(N=CC2=C(O)CC(C)(C)CC2=O)c1-c1ccc(Cl)cc1 | 1.3 | 2.0 | 21.2 | 40.8* | 36.3 | 30.5*
FC(F)(F)c1ccccc1-c1nc(-c2ccncc2)no1 | 3.7 | -4.6 | -8.8 | 4.6 | -46.6 | ·
COC(=O)c1cccc(NC(=O)CSc2nnc(C3CC3)n2C)c1 | 17.3 | -6.9 | -12.4 | 1.2 | -8.7 | ·
Cc1nn(CC(=O)N(C)c2c(N)n(Cc3ccccc3)c(=O)[nH]c2=O)c(C)c1[N+](=O)[O-] | -2.1 | · | -5.3 | 6.3 | 6.0 | ·
CN(C)S(=O)(=O)c1ccc(Cl)c(C(=O)Nc2ccc(S(=O)(=O)N3CCOCC3)cc2)c1 | -28.2 | -1.9 | -0.4 | -6.6 | 8.2 | ·
COc1ccc(Cc2nc3ccc(C(=O)NC(C)c4cn(C)nc4C)cc3o2)cc1 (centres undefined) | -4.7 | -5.4 | 7.4 | 7.4 | 14.7 | ·
Cc1ccc(CN2CCN(Cc3ccc4cccc(F)c4n3)CC2CCO)cc1 (centres undefined) | 20.8 | -3.1 | -2.1 | -12.6 | -8.7 | ·
